From PubChem
A selection follows.
aSyn 5UTR act = Activators via SNCA 5'UTR binding, MLPCN; alpha-synuclein 5'UTR reporter, activators screen; activity score, % (tested at 7.5 µM), hits read low; 300,000 tested, 7.1% active; AID 1814; in the data active = activity score below about -60%
Starred values were filed as active, the others as inactive.

For COc1ccc2c(c1)C(C)=CC(C)(C)N2S(=O)(=O)c1ccc(Br)cc1 the results were aSyn 5UTR act -86*.
`CCN(CC(=O)Nc1ccc2c(c1)OCCO2)C(=O)/C=C/c1ccc(F)cc1` gave aSyn 5UTR act -70*.
Screening Fc1ccc(-c2ccc(CNCc3ccccn3)o2)cc1 returned aSyn 5UTR act -91*.
CSc1nnc2c(n1)OC(C)N(C(=O)c1ccccc1)c1ccccc1-2 (stereo not given) was read as aSyn 5UTR act -65*.
Cc1sc(NC(=O)c2oc3ccccc3c2C)c(C#N)c1C was read as aSyn 5UTR act -107*.
For CC1CCN(C(=O)CSc2nc3ccccc3s2)CC1 the results were aSyn 5UTR act -154*.
`COc1ccccc1Nc1nc2ccc(C)cc2cc1C#N` gave aSyn 5UTR act -87*.
Screening O=C(CNC(=O)c1ccccc1Cl)OCC(=O)N1CCc2ccccc21 returned aSyn 5UTR act -117*.
`O=c1c2ccccc2sn1-c1ccccc1` gave aSyn 5UTR act -115*.
`Oc1ccc(Cl)cc1C1=NNC(c2ccc(Cl)cc2)C1` (stereo not given) gave aSyn 5UTR act -90*.
C/C(=N/NC(=O)c1ccncc1)c1ccc(NC(=O)c2ccc(Cl)cc2Cl)cc1 was read as aSyn 5UTR act -185*.
`COCCNC(=O)c1sc2nc(-c3ccccc3)cn2c1C` gave aSyn 5UTR act -77*.
`O=C1NC(=Nc2ccc(O)cc2)S/C1=C/c1ccco1` gave aSyn 5UTR act -88*.
For O=C(N=C1N=C2C=CC=CN2Cc2ccccc21)c1ccc(S(=O)(=O)N2CCOCC2)cc1 the results were aSyn 5UTR act -143*.
O=C1CCCc2nc3c(cc21)C(O)Oc1c-3ccc2ccccc12 (stereo not given) was read as aSyn 5UTR act -118*.
For CC(=O)c1c(C)[nH]c(C(=O)Nc2ccc(C)c(C)c2)c1C the results were aSyn 5UTR act -88*.
Cc1ccc(NC(=O)c2ccc(CSc3ccccn3)cc2)cc1 was read as aSyn 5UTR act -93*.
Clc1nnc(NN=C2CCCC2)c2ccccc12 was read as aSyn 5UTR act -194*.
`Cc1ccc(/C=N/n2cnc3sc(-c4ccccc4)cc3c2=O)o1` gave aSyn 5UTR act -109*.
`Nc1nc(-c2ccc(Oc3ccccc3)cc2)cs1` gave aSyn 5UTR act -123*.
Screening CCN(CC)C(=O)Oc1ccc2c(c1)O/C(=C\c1ccco1)C2=O returned aSyn 5UTR act -116*.
`O=C(/C=C/c1ccco1)Nc1cccnc1` gave aSyn 5UTR act -122*.
Screening COc1cccc2sc3ccc(C#Cc4ccc(N)cc4)cc3c(=O)c12 returned aSyn 5UTR act -111*.
For O=C(NC1CC1)c1cccc(Nc2ccc(-c3ccc4c(c3)OCCO4)nn2)c1 the results were aSyn 5UTR act -145*.
Screening O=C(Oc1c(-c2ccccc2)c(=O)n2c3c(cccc13)CC2)c1cccc([N+](=O)[O-])c1 returned aSyn 5UTR act 77.
For CN1CCN(c2ccc(NC(=O)N3CCc4ccccc43)cc2)CC1 the results were aSyn 5UTR act 70.
Screening C/C(=N\Nc1cc(N2CCOCC2)ncn1)c1cccc([N+](=O)[O-])c1 returned aSyn 5UTR act -81*.
O=C1C(Cl)=C(Nc2ccccc2)C(=O)c2ccccc21 was read as aSyn 5UTR act -190*.
Screening Nc1ncccc1OCc1ccc(Br)cc1 returned aSyn 5UTR act -159*.
For COc1ccc(OCc2cc(C(=O)NC(C)c3cnn(C)c3)no2)c(Cl)c1 (stereo not given) the results were aSyn 5UTR act -106*.
`CC(=O)O[C@]1(C(C)=O)CC[C@H]2[C@@H]3C=CC4=CC(=O)C=C[C@]4(C)[C@H]3CC[C@@]21C` gave aSyn 5UTR act -83*.
Screening Cc1ccccc1Cn1nnc(-c2ccc3c(c2)OCO3)n1 returned aSyn 5UTR act -168*.
`Oc1ccc(/C=C/c2ccc3cccc(O)c3n2)cc1Br` gave aSyn 5UTR act -200*.
c1cc(-c2cccs2)nc(-c2cccs2)c1 was read as aSyn 5UTR act -104*.
Screening CC1CC(C)CN(CCCNC(=O)c2ccc3nc(N4CCCCC4)sc3c2)C1 (stereo not given) returned aSyn 5UTR act -273*.
For COc1ccc(-c2csc3nc(-c4ccccc4F)oc(=O)c23)cc1 the results were aSyn 5UTR act -101*.
Screening Cc1nc(NC(=O)c2ccco2)sc1-c1csc(Nc2ccc(Cl)cc2)n1 returned aSyn 5UTR act -70*.
`COC(=O)c1ccc(NC(=O)c2ccc3nsnc3c2)cc1` gave aSyn 5UTR act -111*.
`Cc1ccc(/C=C2\SC(=S)N(CCCC(=O)Nc3cc(C)on3)C2=O)cc1` gave aSyn 5UTR act 58.
Fc1ccc(Nc2ccnc(Nc3ccc(F)cc3)n2)cc1 was read as aSyn 5UTR act -93*.
Screening CNc1nc(N2CCc3ccccc32)ncc1F returned aSyn 5UTR act -109*.
Cc1cc(C)n(-c2nc(-c3cccc(Cl)c3)cs2)n1 was read as aSyn 5UTR act -102*.
`COc1cc(NC(=O)c2ccc3c(c2)OCO3)c2ncccc2c1` gave aSyn 5UTR act -66*.
Screening CC(C)(C)c1cc[n+](C2=C([O-])c3ccccc3C(=O)/C2=N\S(=O)(=O)c2cccs2)cc1 returned aSyn 5UTR act 69.
For O=C(CC1COc2ccccc2O1)NC1CCCCC1 (stereo not given) the results were aSyn 5UTR act -67*.
CC(C)Cc1cc(C(=O)Nc2ccc(F)cc2F)no1 was read as aSyn 5UTR act -139*.
Screening CNS(=O)(=O)c1ccc(NC(=O)c2cc(-c3ccncc3)nc3ccc(Cl)cc23)cc1 returned aSyn 5UTR act -98*.
Screening CC1CC(=O)c2cnc(Nc3ccccc3)nc2C1 (stereo not given) returned aSyn 5UTR act -134*.
Screening Cc1ccc(-n2nc3c(=O)n(CCCC(=O)NCc4ccc(Cl)cc4)nc(C)c3c2C)cc1 returned aSyn 5UTR act 62.
For FCCCOc1ccc(-c2nccc(-c3ccccn3)n2)cc1 the results were aSyn 5UTR act -63*.
Brc1ccc(-n2cnc(-c3ccccc3)c2)cc1 was read as aSyn 5UTR act -136*.
`COc1ccc(-n2ncc3c(NCCCn4ccnc4)ncnc32)cc1` gave aSyn 5UTR act -122*.
For O=C1NC(=O)/C(=C/c2ccc(O)cc2)S1 the results were aSyn 5UTR act -91*.
`COc1ccc(C(=O)/C=C/C(=O)N(CC(=O)NC2CCCCC2)Cc2ccc(F)cc2)c(O)c1` gave aSyn 5UTR act 72.
`O=C(Nc1ccccc1)c1nnn(Cc2ccccc2)c1NC(=O)C(F)(F)F` gave aSyn 5UTR act -72*.
`O=c1c(-c2cnn(-c3ccccc3)c2)coc2cc(O)ccc12` gave aSyn 5UTR act -156*.
For COc1cc(/C=c2\sc3n(c2=O)CCCN=3)ccc1O the results were aSyn 5UTR act -102*.
For Oc1cccc(/C=N/N=C/c2cccc(O)c2O)c1O the results were aSyn 5UTR act -70*.
Screening CCOc1ccc(-c2nc(CSc3nnc(N)s3)cs2)cc1 returned aSyn 5UTR act -90*.
Screening Brc1ccsc1-c1csc(-c2ccncc2)n1 returned aSyn 5UTR act -106*.
`O=C(NC(=S)Nc1ccc(CN2CCCCC2)cc1)c1cccc(OCc2ccccc2)c1` gave aSyn 5UTR act -65*.
`CC(C)C(=O)Nc1ccc(NC(=O)c2cccc(F)c2)cn1` gave aSyn 5UTR act -148*.
Screening O=C(Nc1ccccn1)c1cccs1 returned aSyn 5UTR act -113*.
O=C(NC(=S)Nc1ccc(Cl)cn1)C12CC3CC(CC(C3)C1)C2 was read as aSyn 5UTR act -162*.
`CC(C)Cc1cc(C(=O)Nc2ccc(Br)cc2)no1` gave aSyn 5UTR act -137*.
